Source: the supplement of paper PMC9694430

How the values were obtained:
Experiment in all cases: thermal shift delta Tm vs DMSO control; higher = stronger stabilization (binding)
Details in all cases: 12.5 µM; protein concentration 2 µM
LOC_OS02G45750-cb003 = tested on: LOC_OS02G45750-cb003
In short: (§1)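 Purified, E. coli-expressed rice kinase domain constructs were tested by differential scanning fluorimetry in 96-well plates: 19.5 μl of 2 μM kinase in 100 mM potassium phosphate pH 7.5, 150 mM NaCl, 10% glycerol, 5 × SYPRO Orange, plus compound in DMSO. Fluorescence was read from 25°C to 95°C at 0.05°C/s. Melting temperatures came from Boltzmann fits, and the shift is the triplicate mean relative to protein with DMSO alone.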

LOC_OS02G54510-cb004 = tested on: LOC_OS02G54510-cb004
In short: as §1

LOC_OS03G04050-cb001 = tested on: LOC_OS03G04050-cb001
In short: as §1

LOC_OS03G12390-cb001 = tested on: LOC_OS03G12390-cb001
In short: as §1

LOC_OS03G27990-cb004 = tested on: LOC_OS03G27990-cb004
In short: as §1

LOC_OS03G50450-cb001 = tested on: LOC_OS03G50450-cb001
In short: as §1

LOC_OS03G50810-cb003 = tested on: LOC_OS03G50810-cb003
In short: as §1

LOC_OS04G35114-cb001 = tested on: LOC_OS04G35114-cb001
In short: as §1

LOC_OS04G38480-cb003 = tested on: T1, LOC_OS04G38480-cb003
T1 sequence (whole entry): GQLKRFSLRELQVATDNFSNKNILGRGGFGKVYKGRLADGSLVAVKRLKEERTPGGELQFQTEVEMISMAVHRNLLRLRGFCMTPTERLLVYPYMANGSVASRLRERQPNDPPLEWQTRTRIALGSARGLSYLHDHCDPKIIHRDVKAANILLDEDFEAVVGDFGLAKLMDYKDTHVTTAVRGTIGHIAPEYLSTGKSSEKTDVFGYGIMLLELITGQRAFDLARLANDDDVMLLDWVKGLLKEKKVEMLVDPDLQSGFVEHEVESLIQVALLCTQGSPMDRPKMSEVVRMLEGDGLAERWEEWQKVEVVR
In short: as §1

LOC_OS04G41100-cb001 = tested on: T2, LOC_OS04G41100-cb001
T2 sequence (whole entry): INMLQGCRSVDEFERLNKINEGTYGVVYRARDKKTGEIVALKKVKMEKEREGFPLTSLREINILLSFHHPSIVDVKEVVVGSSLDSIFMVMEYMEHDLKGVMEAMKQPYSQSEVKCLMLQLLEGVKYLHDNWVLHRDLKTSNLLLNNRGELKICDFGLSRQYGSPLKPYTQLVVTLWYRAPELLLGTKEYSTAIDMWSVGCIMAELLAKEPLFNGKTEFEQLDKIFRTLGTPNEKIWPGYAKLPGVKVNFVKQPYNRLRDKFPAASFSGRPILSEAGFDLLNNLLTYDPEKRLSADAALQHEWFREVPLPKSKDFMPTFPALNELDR
In short: as §1

LOC_OS04G57630-cb004 = tested on: LOC_OS04G57630-cb004
In short: as §1

LOC_OS05G07850-cb002 = tested on: LOC_OS05G07850-cb002
In short: as §1

LOC_OS05G16824-cb004 = tested on: LOC_OS05G16824-cb004
In short: as §1

LOC_OS05G28520-cb001 = tested on: LOC_OS05G28520-cb001
In short: as §1

LOC_OS05G30820-cb001 = tested on: LOC_OS05G30820-cb001
In short: as §1

LOC_OS05G43570-cb004 = tested on: LOC_OS05G43570-cb004
In short: as §1

LOC_OS06G16330-cb003 = tested on: LOC_OS06G16330-cb003
In short: as §1

LOC_OS06G22820-cb001 = tested on: T3, LOC_OS06G22820-cb001
T3 sequence (whole entry): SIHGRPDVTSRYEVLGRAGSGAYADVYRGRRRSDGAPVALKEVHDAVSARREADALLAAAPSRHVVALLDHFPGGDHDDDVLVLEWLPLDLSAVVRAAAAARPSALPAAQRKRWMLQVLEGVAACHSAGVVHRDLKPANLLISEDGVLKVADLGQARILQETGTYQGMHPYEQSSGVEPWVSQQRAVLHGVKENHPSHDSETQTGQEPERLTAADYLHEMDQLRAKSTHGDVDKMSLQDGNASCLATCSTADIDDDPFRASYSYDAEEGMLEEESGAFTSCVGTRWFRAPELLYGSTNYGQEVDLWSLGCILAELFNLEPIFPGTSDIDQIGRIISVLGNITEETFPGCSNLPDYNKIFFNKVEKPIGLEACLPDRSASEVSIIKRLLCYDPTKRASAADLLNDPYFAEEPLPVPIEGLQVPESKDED
In short: as §1

LOC_OS07G06570-cb004 = tested on: LOC_OS07G06570-cb004
In short: as §1

LOC_OS07G07230-cb001 = tested on: LOC_OS07G07230-cb001
In short: as §1

LOC_OS06G16330-cb003, sequence (as listed by the source): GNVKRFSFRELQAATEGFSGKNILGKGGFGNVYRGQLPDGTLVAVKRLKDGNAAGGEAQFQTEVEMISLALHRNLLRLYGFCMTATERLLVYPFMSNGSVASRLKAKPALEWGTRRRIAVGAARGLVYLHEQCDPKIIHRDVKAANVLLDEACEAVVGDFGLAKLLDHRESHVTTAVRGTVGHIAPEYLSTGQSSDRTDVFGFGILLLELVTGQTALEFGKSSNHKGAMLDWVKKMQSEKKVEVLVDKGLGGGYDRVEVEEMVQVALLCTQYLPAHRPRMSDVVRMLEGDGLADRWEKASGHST

| Structure (SMILES) | thermal shift delta Tm (LOC_OS02G45750-cb003) [°C] | thermal shift delta Tm (LOC_OS02G54510-cb004) [°C] | thermal shift delta Tm (LOC_OS03G04050-cb001) [°C] | thermal shift delta Tm (LOC_OS03G12390-cb001) [°C] | thermal shift delta Tm (LOC_OS03G27990-cb004) [°C] | thermal shift delta Tm (LOC_OS03G50450-cb001) [°C] | thermal shift delta Tm (LOC_OS03G50810-cb003) [°C] | thermal shift delta Tm (LOC_OS04G35114-cb001) [°C] | thermal shift delta Tm (LOC_OS04G38480-cb003) [°C] | thermal shift delta Tm (LOC_OS04G41100-cb001) [°C] | thermal shift delta Tm (LOC_OS04G57630-cb004) [°C] | thermal shift delta Tm (LOC_OS05G07850-cb002) [°C] | thermal shift delta Tm (LOC_OS05G16824-cb004) [°C] | thermal shift delta Tm (LOC_OS05G28520-cb001) [°C] | thermal shift delta Tm (LOC_OS05G30820-cb001) [°C] | thermal shift delta Tm (LOC_OS05G43570-cb004) [°C] | thermal shift delta Tm (LOC_OS06G16330-cb003) [°C] | thermal shift delta Tm (LOC_OS06G22820-cb001) [°C] | thermal shift delta Tm (LOC_OS07G06570-cb004) [°C] | thermal shift delta Tm (LOC_OS07G07230-cb001) [°C] |
| --- | --- | --- | --- | --- | --- | --- | --- | --- | --- | --- | --- | --- | --- | --- | --- | --- | --- | --- | --- | --- |
| C=CC(=O)Nc1ccc2ncnc(Nc3cccc(Br)c3)c2c1 | 0.51 | 0.24 | 0.68 | -0.11 | 0.2 | 0.37 | 0.27 | 0.79 | 0.18 | 0.35 | 0.39 | 0.86 | -2.41 | -0.05 | 0.56 | 0.31 | -0.95 | 0.64 | 0.91 | 0.32 |
| O=c1c(O)c(-c2ccc(O)c(O)c2)oc2cc(O)cc(O)c12 [Quercetin] | 3.32 | 0.4 | 0.73 | 5.69 | 2.91 | 2.18 | 2.6 | 4.71 | 3.37 | 0.61 | 0.22 | 10.2 | 3.82 | 0.95 | 0.67 | 1.19 | 5.31 | 1.15 | -0.26 | -0.07 |
| CN1CCN(Cc2ccc(-c3cnc4[nH]cc(-c5ccc6[nH]ccc6c5)c4c3)cc2)CC1 | 17.2 | 1.09 | 0.85 | 4.74 | 10.8 | 3.95 | 7.6 | 14.9 | 6.36 | 3.3 | 11.1 | 15.3 | 11.2 | 2.09 | 1.88 | 1.74 | 13.7 | 0.7 | 1.92 | 0.61 |
| CC(C)NC(=O)C1CCC(n2c(NC(=O)c3ccc(F)cc3)nc3ccc(CN4CCC(C(C)(C)O)CC4)cc32)CC1 (stereo not given) [Belizatinib (TSR-011)] | 1.72 | 1.61 | 0.67 | 6.22 | 1.09 | 0.85 | 3.76 | 6.28 | 1.98 | 0.49 | 6.67 | 8.98 | 13 | 4.12 | 0.47 | 0.09 | 4.55 | 0.48 | 1.37 | 0.49 |
| CNC(=O)c1ccccc1Sc1ccc2c(/C=C/c3ccccn3)n[nH]c2c1 [Axitinib] | 4.92 | 0.12 | 0.3 | 0.31 | 0.01 | 0.21 | 0.35 | 2.98 | 0.63 | 0.65 | 0.24 | 5.45 | 0.17 | -0.35 | 0.45 | 0.48 | 2.75 | 0.73 | 1.05 | 0.76 |
| COc1ncc(-c2cc(-c3ncc(CN4C[C@@H](C)O[C@@H](C)C4)o3)c3cn[nH]c3c2)cc1NS(C)(=O)=O | 0.86 | 0.25 | 0.39 | -0.09 | 0.23 | 0.64 | 0.71 | 1.06 | 0.79 | 0.49 | 0.12 | 1.71 | -0.4 | 0.61 | 0.21 | 0.39 | -0.32 | 0.44 | 0.86 | 0.19 |
| Cc1ccc([N+](=O)[O-])cc1S(=O)(=O)N(C)/N=C/c1cnc2ccc(Br)cn12 | 1.33 | 0.35 | 0.72 | 0.02 | 0.5 | 0.64 | 0.47 | 1.17 | 3.16 | 1.09 | 1.58 | 1.88 | 3.43 | 1.13 | 0.85 | 1.49 | 7.74 | 0.41 | 1.41 | 0.94 |
| Cc1csc(-c2nnc(Nc3ccc(Oc4ncccc4-c4ccnc(N)n4)cc3)c3ccccc23)c1 | 1.33 | 0.9 | 0.3 | 0.26 | 0.96 | 0.26 | 0.96 | 1.18 | 2.54 | 1.68 | 0.49 | 6.74 | 1.04 | 0.38 | 0.85 | 0.03 | 3.12 | 0.66 | 0.09 | 0.17 |
| O=c1cc(N2CCOCC2)oc2c(-c3cccc4c3sc3ccccc34)cccc12 | 1.11 | 0.33 | 0.66 | -0.18 | 0.6 | 0.91 | 0.32 | 0.58 | 0.87 | -0.31 | -0.76 | 0.31 | -2.7 | 0.25 | 0.1 | -0.66 | -1.48 | 0.17 | 0.25 | -0.42 |
| CCOc1ccn(-c2ccc(F)cc2)c(=O)c1C(=O)Nc1ccc(Oc2ccnc(N)c2Cl)c(F)c1 | 1.27 | 0.13 | 0.16 | 0.96 | 0.05 | 0.3 | 0.47 | 1.17 | 1.53 | 2.01 | 0.68 | 11.6 | 1.29 | 0.56 | 0.42 | 1.2 | 4.26 | 0.43 | 0.64 | 0.01 |
| O=C1NC(=O)/C(=C/c2cccc(C(F)(F)F)c2)S1 | 0.26 | 0.26 | 0.76 | 0.17 | 0.26 | 0.29 | 0.08 | 0.62 | -0.19 | 0.43 | 0.39 | 1.33 | -0.21 | 0.59 | 0.46 | 0.27 | 0.26 | 0.44 | 0.68 | 0.58 |
| CO[C@H]1C[C@@H]2CC[C@@H](C)[C@@](O)(O2)C(=O)C(=O)N2CCCC[C@H]2C(=O)O[C@H]([C@H](C)C[C@@H]2CC[C@@H](OP(C)(C)=O)[C@H](OC)C2)CC(=O)[C@H](C)/C=C(\C)[C@@H](O)[C@@H](OC)C(=O)[C@H](C)C[C@H](C)/C=C/C=C/C=C/1C [Ridaforolimus (Deforolimus, MK-8669)] | 0.46 | -0.33 | 0.25 | 0.04 | 0.01 | -0.11 | -0.15 | 0.34 | 0.98 | 0.85 | -0.31 | 0.02 | -1.14 | 0.42 | 0.41 | 0.24 | -0.22 | 0.77 | 1.03 | 0.31 |
